Compound activity deposited in PubChem by Broad Institute.
SIRT5 block – blocks human SIRT5 desuccinylation of peptide; Q9NXA8; Purified SirT5, succinyl-peptide AMC, trypsin-coupled fluorescence; inhibition, % at 15 µM; actives 1.1% (n = 330,000); AID 652115; in the data active = inhibition above about 15%
Target sequence (Q9NXA8 whole entry, looked up): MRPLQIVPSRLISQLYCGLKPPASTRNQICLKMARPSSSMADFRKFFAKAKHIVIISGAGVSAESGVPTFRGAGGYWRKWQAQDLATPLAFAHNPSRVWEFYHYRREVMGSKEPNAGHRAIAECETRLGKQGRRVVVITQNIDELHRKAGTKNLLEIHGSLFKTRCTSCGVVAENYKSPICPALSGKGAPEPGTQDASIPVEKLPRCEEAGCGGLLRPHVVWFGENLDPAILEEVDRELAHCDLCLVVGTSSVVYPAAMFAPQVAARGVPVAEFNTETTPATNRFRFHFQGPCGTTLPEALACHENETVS
Ecoli rRNA inh – inhibitors of bacterial rRNA selective over humanized ribosomes; GFP signal change (wild-type ribosome), % (no concentration beside the values); E. coli WT GFP vs humanized-ribosome RFP mutants, fluorescence, 24 h; stronger effect = lower value; DMSO median 0, no signal -100; actives 1.6% (n = 350,000); AID 720706;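 active = significant combined selectivity score with lowered wild-type GFP, culture density cut under 30%, mutant RFP and density less affected; inactive = any of these conditions unmet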
PAX8 inh HTS – lowers PAX8-driven luciferase in RMG-I cells; RMG-I TPO-luciferase reporter, SteadyGlo, 24 h; inhibition, % at 12.6 µM; actives 1.2% (n = 360,000);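 active = mean replicate inhibition at least 60% with every replicate also reaching 60%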;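 note: luciferase light reporting Pax8 driven TPO promoter activity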
PGC1a acetyl inh – PGC1a acetylation modulation, inhibitor mode | U2OS PGC1a acetylation, AlphaScreen anti-acetyl-lysine; with virally co-expressed GCN5 acetyltransferase | inhibition, % at 15.6 µM | actives 0.17% (n = 350,000) | AID 651687;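 active = every replicate shows inhibition of at least 40%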
LGR2 inh – blocks bursicon-induced cAMP signaling via Drosophila LGR2; HEK293 LGR2, CRE-luciferase, bursicon-stimulated, 4 h; actives 0.35% (n = 380,000); inhibition, % at 9.99 µM;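 active = drop in luminescence signal, shown as inhibition above about 50% in the replicate tests, limit read from the data, passing the limit was not always enough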;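 note: agonist challenge used bursicon conditioned medium at about half maximal strength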
EWS-Fli inh – blocks EWS/Fli oncoprotein-driven transcription; A673 NR0B1-luciferase reporter, viability-normalised; inhibition, % at 12.6 µM; actives 0.67% (n = 350,000);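 active = mean inhibition of at least 50% after viability correction, with every replicate also passing that limit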;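 note: firefly luciferase signal divided by Alamar Blue viability fluorescence both relative to DMSO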
Numbers stand for hits. A selection: hits, their analogues and other compounds. The true share with any hit is near 3.4%.

For O=C(Nc1nc(-c2ccccc2)cs1)c1ccccc1F the results were SIRT5 block inactive, Ecoli rRNA inh -20, PAX8 inh HTS inactive, LGR2 inh inactive and EWS-Fli inh inactive.
Screening COc1cccc(C#Cc2ccc([C@H]3[C@@H](C#N)N(C(=O)c4ccccn4)[C@@H]3CO)cc2)c1 returned SIRT5 block inactive, Ecoli rRNA inh inactive, PAX8 inh HTS 76, PGC1a acetyl inh inactive, LGR2 inh inactive and EWS-Fli inh inactive.
Screening O=C(Nc1cccnc1Cl)c1ccc(=O)oc1 returned SIRT5 block 44, Ecoli rRNA inh inactive, PAX8 inh HTS inactive, LGR2 inh inactive and EWS-Fli inh inactive.
`Cc1noc(C)c1S(=O)(=O)Nc1ccc2c(c1)C(=O)N([C@@H](C)CO)C[C@@H](C)[C@@H](CN(C)C(=O)Nc1ccc(F)cc1)O2` gave Ecoli rRNA inh inactive, PAX8 inh HTS inactive, PGC1a acetyl inh inactive, LGR2 inh inactive and EWS-Fli inh inactive.
C[C@@H]1CN([C@@H](C)CO)C(=O)c2cc(-c3cccnc3)cnc2O[C@@H]1CN(C)C(=O)c1ccccc1F was read as SIRT5 block inactive, Ecoli rRNA inh inactive, PGC1a acetyl inh inactive, LGR2 inh inactive and EWS-Fli inh inactive.
Screening C[C@@H]1CN([C@@H](C)CO)S(=O)(=O)c2ccc(C#CC3CC3)cc2O[C@H]1CN(C)Cc1cccc(F)c1 returned SIRT5 block inactive, Ecoli rRNA inh inactive, PGC1a acetyl inh inactive, LGR2 inh inactive and EWS-Fli inh inactive.
Screening COC(=O)c1ccccc1Oc1nc(Cl)cc(OC)n1 returned PAX8 inh HTS inactive, PGC1a acetyl inh inactive and LGR2 inh inactive.
`COc1ccc(NC(=O)c2cc(C3CC3)nc3c2cnn3C(C)C)cc1OC` gave SIRT5 block 16.2, Ecoli rRNA inh inactive, PAX8 inh HTS inactive, PGC1a acetyl inh inactive, LGR2 inh inactive and EWS-Fli inh inactive.
c1ccc(CN=C2NN=C(c3ccccc3)CS2)cc1 was read as SIRT5 block inactive, Ecoli rRNA inh inactive, PAX8 inh HTS inactive, PGC1a acetyl inh inactive, LGR2 inh inactive and EWS-Fli inh inactive.
Cc1cc(C)cc(C(=O)Nc2ccc(N3CCCC3)cc2)c1 was read as SIRT5 block inactive, Ecoli rRNA inh -30, PAX8 inh HTS inactive, LGR2 inh inactive and EWS-Fli inh inactive.
For COCC(=O)N(C)C[C@H]1Oc2cc(C#CCC3CCCC3)ccc2S(=O)(=O)N([C@@H](C)CO)C[C@@H]1C the results were SIRT5 block inactive, Ecoli rRNA inh inactive, PAX8 inh HTS 73, PGC1a acetyl inh inactive, LGR2 inh inactive and EWS-Fli inh inactive.
For CN1CCN(C2CN(Cc3ccccc3)S(=O)(=O)C2)CC1 (stereo not drawn) the results were SIRT5 block inactive, Ecoli rRNA inh inactive, PAX8 inh HTS inactive, PGC1a acetyl inh inactive, LGR2 inh inactive and EWS-Fli inh inactive.
`C[C@H]1CCCCO[C@@H](CN(C)Cc2ccncc2)[C@@H](C)CN([C@@H](C)CO)C(=O)c2cc(NC(=O)Nc3ccc(C(F)(F)F)cc3)ccc2O1` gave SIRT5 block inactive, Ecoli rRNA inh inactive, PAX8 inh HTS 81, PGC1a acetyl inh inactive, LGR2 inh inactive and EWS-Fli inh inactive.
CCC(=O)N1CC2(C1)[C@H](c1ccccc1)[C@H](CO)N2C(=O)NC(C)C was read as SIRT5 block inactive, Ecoli rRNA inh inactive, PGC1a acetyl inh inactive and LGR2 inh inactive.
CC1=C(C#N)C(=O)NC(=O)/C1=C\c1ccc(-c2cc(C)c(C)cc2[N+](=O)[O-])o1 was read as SIRT5 block 17, Ecoli rRNA inh -34, PAX8 inh HTS inactive, PGC1a acetyl inh inactive, LGR2 inh inactive and EWS-Fli inh inactive.
Cc1cccc(N(Cc2cc(=O)[nH]c3ccccc23)C(=O)CCl)c1 was read as SIRT5 block inactive, Ecoli rRNA inh inactive, PAX8 inh HTS 115, LGR2 inh inactive and EWS-Fli inh 61.
`COc1cc(NC(=O)c2ccccc2)c(OC)cc1Cl` gave PGC1a acetyl inh inactive.
For Cc1ccc(C(=O)N2CCCC2)cc1S(=O)(=O)Nc1cccc(C)c1C the results were SIRT5 block 26, Ecoli rRNA inh inactive, PAX8 inh HTS inactive, PGC1a acetyl inh inactive, LGR2 inh inactive and EWS-Fli inh inactive.
Screening COC1=CC(=O)c2c(ccc3ncnc(N)c23)C1=O returned SIRT5 block inactive, PAX8 inh HTS 103.8, PGC1a acetyl inh 66.1, LGR2 inh 96.5 and EWS-Fli inh inactive.
`COc1ccc(-c2cn(CC[C@H]3CC[C@H](NC(=O)CCN4CCCCC4)[C@H](CO)O3)nn2)cc1` gave SIRT5 block inactive, Ecoli rRNA inh inactive, PAX8 inh HTS inactive, PGC1a acetyl inh inactive, LGR2 inh inactive and EWS-Fli inh inactive.
`COc1ccccc1N1CCN(C(=O)CSc2nc3ccccc3[nH]2)CC1` gave SIRT5 block inactive, Ecoli rRNA inh -40.5, PGC1a acetyl inh inactive, LGR2 inh inactive and EWS-Fli inh inactive.
Screening CC(C)c1nnc(NC(=O)c2nc(S(=O)(=O)Cc3ccccc3F)ncc2Cl)s1 returned SIRT5 block inactive, Ecoli rRNA inh inactive, PAX8 inh HTS inactive, LGR2 inh inactive and EWS-Fli inh 61.0.
For O=C(NC1CCCc2c1cnn2-c1cc(F)cc(F)c1)c1ccccn1 (stereo not drawn) the results were SIRT5 block inactive, Ecoli rRNA inh inactive, PAX8 inh HTS inactive, PGC1a acetyl inh inactive and LGR2 inh inactive.
For Nc1c(N(CCC2=CCCCC2)C(=O)COc2ccc(F)cc2Cl)c(=O)[nH]c(=O)n1Cc1ccccc1 the results were SIRT5 block inactive, Ecoli rRNA inh inactive, PAX8 inh HTS inactive, PGC1a acetyl inh inactive, LGR2 inh inactive and EWS-Fli inh 58.
`O=C1NC(Cc2ccc(O)cc2)c2nc3cc(F)ccc3c(=O)n2-c2cc3ccccc3cc21` (stereo not drawn) gave Ecoli rRNA inh inactive, PAX8 inh HTS 66, LGR2 inh inactive and EWS-Fli inh inconclusive.
`COc1ccc(NC(=O)CC2C(=O)N(Cc3ccco3)C(=S)N2C(C)C)cc1` (stereo not drawn) gave SIRT5 block inactive, Ecoli rRNA inh inactive, PAX8 inh HTS inactive, PGC1a acetyl inh inactive, LGR2 inh inactive and EWS-Fli inh inactive.
For CCCOc1ccc(CC(=O)NNC(=S)Nc2ccccc2)cc1Br the results were PGC1a acetyl inh inactive.
Screening C[C@H]1CN([C@@H](C)CO)C(=O)c2cc(C#CC3CCCCC3)cnc2O[C@@H]1CN(C)C(=O)C1CCCCC1 returned SIRT5 block inactive, Ecoli rRNA inh inactive, PGC1a acetyl inh inactive, LGR2 inh inactive and EWS-Fli inh inactive.
Screening COc1cccc(S(=O)(=O)N(C)C[C@@H]2Oc3cc(C4=CCCC4)ccc3S(=O)(=O)N([C@H](C)CO)C[C@@H]2C)c1 returned SIRT5 block inactive, Ecoli rRNA inh inactive, PGC1a acetyl inh inactive, LGR2 inh inactive and EWS-Fli inh inactive.
